Experimental data published in PubChem BioAssay (NCI).
This is part of a sample that, as a whole, favours compounds with a hit. Of some 83,000 tested, about 20% had one in any assay.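 Percent growth is the endpoint: 0 to 100 indicates growth inhibition (40 means 60% inhibition), 0 means no net growth, and negative values indicate cell death.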 The source made the active and inactive calls. Rule for the calls: active = growth percent below 10; inactive = the rest.

What was measured:
Assay in all cases: NCI-60 one-dose screen, 48 h (100 = growth as untreated, 0 = no growth, -100 = all killed)
Conditions in all cases: 10 µM unless noted
NCI-H23 lung = tested on: NCI-H23 lung
NCI-H226 lung = tested on: NCI-H226 lung
NCI-H322M lung = tested on: NCI-H322M lung
HOP-62 NSCLC = tested on: HOP-62 NSCLC
NCI-H460 lung = tested on: NCI-H460 lung
HOP-92 NSCLC = tested on: HOP-92 NSCLC
NCI-H522 lung = tested on: NCI-H522 lung
A549/ATCC NSCLC = tested on: A549/ATCC NSCLC
786-0 renal = tested on: 786-0 renal
COLO 205 colon = tested on: COLO 205 colon

Measured: growth

COC1=CC(c2ccc[nH]2)=N/C1=C\c1[nH]c(C)c(C(=O)CCCCC(=O)NCc2ccccc2)c1C
active: NCI-H460 lung 1.07% | HOP-92 NSCLC -55.5% | NCI-H522 lung -33.5% | A549/ATCC NSCLC 1.81%
inactive: NCI-H23 lung 31.6% | NCI-H226 lung 28.6% | NCI-H322M lung 77% | HOP-62 NSCLC 57.1% | 786-0 renal 18.9% | COLO 205 colon 55.2%

CC(C)C(C(=O)CCN(C)C)c1ccc(Cl)cc1 (stereo not given)
inactive: NCI-H23 lung 103% | NCI-H226 lung 94.9% | NCI-H322M lung 99.3% | HOP-62 NSCLC 98.4% | NCI-H460 lung 104% | HOP-92 NSCLC 96.8% | NCI-H522 lung 74.2% | A549/ATCC NSCLC 61.6% | 786-0 renal 102% | COLO 205 colon 106%

O=C(CNc1c(Cl)cccc1Cl)Nc1ccc(-c2nc3ccccc3s2)cc1
inactive: NCI-H23 lung 40.9% | NCI-H226 lung 54.4% | NCI-H322M lung 94.6% | HOP-62 NSCLC 118% | NCI-H460 lung 91.2% | HOP-92 NSCLC 94.2% | A549/ATCC NSCLC 85.7% | 786-0 renal 24.1% | COLO 205 colon 87.7%
active: NCI-H522 lung -93.4%

Cc1ccc2nc(-c3c(N)n[nH]c3CCCO)[nH]c(=O)c2c1
inactive: NCI-H23 lung 105% | NCI-H226 lung 97.5% | NCI-H322M lung 107% | HOP-62 NSCLC 92.1% | NCI-H460 lung 110% | HOP-92 NSCLC 82.8% | NCI-H522 lung 114% | A549/ATCC NSCLC 103% | 786-0 renal 101% | COLO 205 colon 105%

C#CCN1C(=O)/C(=c2\sc3n(c2=O)NC2C(N=3)N(CC)C(=O)N2CC)c2ccccc21 (stereo not given)
inactive: NCI-H23 lung 54.1% | NCI-H226 lung 87.4% | NCI-H322M lung 95.8% | HOP-62 NSCLC 80.9% | NCI-H460 lung 99.2% | HOP-92 NSCLC 76.4% | NCI-H522 lung 52.4% | A549/ATCC NSCLC 85.6% | 786-0 renal 61.2% | COLO 205 colon 37.1%

CNC(=O)Cc1nc(-c2cccc(NS(=O)(=O)c3c(F)cccc3F)c2F)c(-c2ccnc(Nc3ccccc3)n2)s1
active: COLO 205 colon 7.06%
inactive: NCI-H23 lung 56% | NCI-H226 lung 74.3% | NCI-H322M lung 60.8% | HOP-62 NSCLC 43.3% | NCI-H460 lung 94% | HOP-92 NSCLC 17.3% | NCI-H522 lung 54.8% | A549/ATCC NSCLC 55.3% | 786-0 renal 64%

CN(C)c1ccc(/C=C\N=Nc2ccc(Br)cc2)cc1
inactive: NCI-H23 lung 79.8% | NCI-H226 lung 79.7% | NCI-H322M lung 77.9% | HOP-62 NSCLC 95.1% | NCI-H460 lung 51.2% | HOP-92 NSCLC 76.1% | NCI-H522 lung 37.9% | A549/ATCC NSCLC 58.7% | 786-0 renal 57.3% | COLO 205 colon 82.1%

CCCn1c(=S)sc2c(Cl)nc(C)nc21
inactive: NCI-H23 lung 110% | NCI-H226 lung 91.6% | NCI-H322M lung 93.6% | HOP-62 NSCLC 104% | NCI-H460 lung 88.5% | HOP-92 NSCLC 99.3% | NCI-H522 lung 33% | A549/ATCC NSCLC 117% | 786-0 renal 106% | COLO 205 colon 43.5%

O=c1oc2cc(OS(=O)(=O)c3ccc(F)cc3)ccc2c2c1CCCCC2
inactive: NCI-H23 lung 66.1% | NCI-H226 lung 55.1% | NCI-H322M lung 90.4% | HOP-62 NSCLC 96.4% | NCI-H460 lung 65.5% | HOP-92 NSCLC 60% | NCI-H522 lung 49.8% | A549/ATCC NSCLC 55.9% | 786-0 renal 76.2% | COLO 205 colon 24.4%

CC(Cc1nnc(SCC(=O)Nc2ccc(I)cc2)n1N)c1ccccc1 (stereo not given)
inactive: NCI-H23 lung 99.8% | NCI-H226 lung 87.2% | NCI-H322M lung 95.7% | HOP-62 NSCLC 71% | NCI-H460 lung 96.1% | HOP-92 NSCLC 76.7% | NCI-H522 lung 82.8% | A549/ATCC NSCLC 100% | 786-0 renal 72% | COLO 205 colon 93.9%

Cc1cc(N/C=c2\sc3ncnn3c2=O)no1
inactive: NCI-H23 lung 91.6% | NCI-H226 lung 108% | NCI-H322M lung 81.5% | HOP-62 NSCLC 103% | NCI-H460 lung 105% | HOP-92 NSCLC 92.2% | NCI-H522 lung 90.8% | A549/ATCC NSCLC 107% | 786-0 renal 100% | COLO 205 colon 112%

O=C1N=C(c2c(-c3[nH]c(=O)c4ccc(Br)cc4c3O)c(O)c3ccccc3c2O)C(=O)c2cc(Br)ccc21
inactive: COLO 205 colon 73.1%
active: NCI-H23 lung -43% | NCI-H226 lung -30.4% | NCI-H322M lung -3.29% | HOP-62 NSCLC -52.9% | NCI-H460 lung -80.9% | HOP-92 NSCLC -13.2% | NCI-H522 lung -31.4% | A549/ATCC NSCLC -32.2% | 786-0 renal -63.2%

O=C(NNC(=S)Nc1ccccc1)c1ccccn1
inactive: NCI-H23 lung 73.1% | NCI-H226 lung 43.4% | NCI-H322M lung 23.3% | HOP-62 NSCLC 37.9% | NCI-H460 lung 21.2% | HOP-92 NSCLC 16.7% | NCI-H522 lung 69% | A549/ATCC NSCLC 24.3% | 786-0 renal 22.6% | COLO 205 colon 22.5%

Clc1ccc2c(c1)NC1(CCSc3ccccc31)n1nccc1-2 (stereo not given)
inactive: NCI-H23 lung 98.5% | NCI-H226 lung 92.5% | NCI-H322M lung 95.1% | HOP-62 NSCLC 112% | NCI-H460 lung 103% | HOP-92 NSCLC 91.6% | NCI-H522 lung 89.7% | A549/ATCC NSCLC 90% | 786-0 renal 96.9% | COLO 205 colon 114%

Cc1cc(Cl)ccc1OC(C)C(=O)Nc1nnc(C2CC2)s1 (stereo not given)
inactive: NCI-H23 lung 76.7% | NCI-H226 lung 98.5% | NCI-H322M lung 124% | HOP-62 NSCLC 94.7% | NCI-H460 lung 114% | HOP-92 NSCLC 81.3% | NCI-H522 lung 94.6% | A549/ATCC NSCLC 86.3% | 786-0 renal 92.7% | COLO 205 colon 105%

O=S(=O)(NCCNc1cc(-c2cn(-c3ccccc3)nc2-c2ccccc2)ccn1)c1cccc2ccccc12
active: HOP-92 NSCLC 2.24% | COLO 205 colon 8.28%
inactive: NCI-H23 lung 49.8% | NCI-H226 lung 48% | NCI-H322M lung 68.7% | HOP-62 NSCLC 68.2% | NCI-H460 lung 44.4% | NCI-H522 lung 78.9% | A549/ATCC NSCLC 42.3% | 786-0 renal 49.7%

O=C(Cc1n[nH]c(=O)c2ccccc12)OCc1c(Cl)cccc1Cl
inactive: NCI-H23 lung 103% | NCI-H226 lung 77.5% | NCI-H322M lung 107% | HOP-62 NSCLC 69.1% | NCI-H460 lung 26.3% | HOP-92 NSCLC 88.2% | NCI-H522 lung 98.9% | A549/ATCC NSCLC 96.4% | 786-0 renal 81.6% | COLO 205 colon 112%

CCN(CC)P(=O)(N(CC)CC)N(CCCSC/C=C(\C)CC/C=C(\C)CCC=C(C)C)CCCN1CCN(C)CC1
inactive: NCI-H23 lung 110% | NCI-H226 lung 96.9% | NCI-H322M lung 108% | HOP-62 NSCLC 106% | NCI-H460 lung 101% | HOP-92 NSCLC 82.4% | NCI-H522 lung 91.6% | A549/ATCC NSCLC 87.6% | 786-0 renal 101% | COLO 205 colon 105%

CCC1CCc2nc3sc(C(=O)Nc4ccccc4F)c(N)c3cc2C1 (stereo not given)
inactive: NCI-H23 lung 78.2% | NCI-H226 lung 89.8% | NCI-H322M lung 92.8% | HOP-62 NSCLC 76.4% | NCI-H460 lung 75.4% | HOP-92 NSCLC 58.3% | NCI-H522 lung 71.9% | A549/ATCC NSCLC 79.5% | 786-0 renal 91.4% | COLO 205 colon 64.2%

O=C(N/N=C/c1c(Cl)cccc1Cl)c1ccccc1Nc1ccnc(C(F)(F)F)c1
inactive: NCI-H23 lung 46% | NCI-H226 lung 65.2% | NCI-H322M lung 58.6% | HOP-62 NSCLC 67.2% | NCI-H460 lung 36.1% | HOP-92 NSCLC 71.5% | NCI-H522 lung 52.6% | A549/ATCC NSCLC 49.2% | 786-0 renal 75% | COLO 205 colon 94.7%
